According to PubChem BioAssay (EPA / NIEHS):
Inconclusive results are not listed. The source made the active and inactive calls. Rule for the calls, unless noted: active = hit-call score of the fitted dose curve at least 0.9, where 1 is the maximum; inactive = score below 0.9.

Experiments:
[1] = ACEA_ER_80hr: ACEA Biosciences xCELLigence Real-Time Cell Analysis on Estrogen Receptor Agonism for Proliferation (AID 2282667; active = hit-call score of the fitted dose curve at least 0.9, where 1 is the maximum); conditions: T47D proliferation, impedance (xCELLigence), 80 h
Procedure, shortened: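 Estrogen-driven proliferation is captured as electrode impedance in T47D cells 80 h after compound addition. Test articles ran at 8 concentrations, 1:4 dilutions from 100 uM final, in two replicate plates.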

[2] = ATG_CRE_CIS: Attagene CIS-FACTORIAL HepG2 Assay for human cAMP Responsive Element (CRE) binding protein 3 (AID 2282926); conditions: HepG2 CRE cis-reporter, Attagene multiplexed mRNA; actives raise or lower the signal
Procedure, shortened: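 Transfected HepG2 were treated for 24 hours, then RNA was extracted and reporter cDNA amplified with sequence-specific primers. Labelled fragments were separated by capillary electrophoresis, and the CRE signal was fitted bidirectionally with DMSO as baseline.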

[3] = biological target: CCAAT/enhancer-binding protein beta (Homo sapiens) (UniProt P17676); assay: ATG_C_EBP_CIS: Attagene CIS-FACTORIAL HepG2 Assay for human CCAAT/Enhancer Binding Protein (C/EBP) beta (AID 2282927); conditions: HepG2 Attagene cis-factorial transcription factor reporter; actives raise or lower the signal
CCAAT/enhancer-binding protein beta (Homo sapiens), sequence (P17676 whole entry, looked up, the tested form may be a part): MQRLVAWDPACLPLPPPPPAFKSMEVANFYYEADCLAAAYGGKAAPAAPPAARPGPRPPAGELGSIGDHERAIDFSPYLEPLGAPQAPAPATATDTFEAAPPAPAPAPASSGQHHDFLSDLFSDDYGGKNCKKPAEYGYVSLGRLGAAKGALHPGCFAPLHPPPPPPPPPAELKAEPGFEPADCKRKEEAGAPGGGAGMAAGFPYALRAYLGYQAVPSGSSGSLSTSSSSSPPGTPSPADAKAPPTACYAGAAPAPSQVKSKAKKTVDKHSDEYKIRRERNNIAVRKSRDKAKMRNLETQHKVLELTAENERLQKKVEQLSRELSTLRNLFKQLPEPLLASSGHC
Procedure, shortened: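 Endogenous C/EBPb-driven reporter transcripts measured in transfected human HepG2 cells at 24 h via RT-PCR and capillary electrophoresis of labelled fragments. Activity fitted in both directions relative to DMSO baseline.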

[4] = ATG_CMV_CIS: Attagene CIS-FACTORIAL HepG2 Assay for human CMV (Internal Marker) (AID 2282928); conditions: HepG2 CMV promoter reporter, transcription factor profiling; actives raise or lower the signal;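 note: endpoint acts as a background internal control marker rather than a target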
Procedure, shortened: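 Endogenous transcription factor activity read in HepG2 via transfected cis-promoter reporter units. After 24 h dosing, reporter mRNA measured by RT-PCR/capillary electrophoresis; gain or loss of signal fit relative to DMSO.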

[5] = ATG_DR4_LXR_CIS: Attagene CIS-FACTORIAL HepG2 Assay for human Liver X Receptor (LXR), DR4 submotif (AID 2282929); conditions: HepG2 Attagene DR4 cis-reporter, mRNA transcription; actives raise or lower the signal
Procedure, shortened: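 HepG2, transient MRTU transfection, cis-element (DR4) promoter; 24 h compound exposure; total RNA → oligo(dT) RT → PCR → 6-FAM primer extension → HpaI cut → CE. Gain/loss vs DMSO, bidirectional fit.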

[6] = biological target: Aryl hydrocarbon receptor (Homo sapiens) (UniProt P35869); assay: ATG_Ahr_CIS: Attagene CIS-FACTORIAL HepG2 Assay for human Aryl Hydrocarbon Receptor (Ahr) (AID 2282930); conditions: HepG2 AhR cis-factorial reporter transcription; actives raise or lower the signal
Aryl hydrocarbon receptor (Homo sapiens), sequence (P35869 whole entry, looked up): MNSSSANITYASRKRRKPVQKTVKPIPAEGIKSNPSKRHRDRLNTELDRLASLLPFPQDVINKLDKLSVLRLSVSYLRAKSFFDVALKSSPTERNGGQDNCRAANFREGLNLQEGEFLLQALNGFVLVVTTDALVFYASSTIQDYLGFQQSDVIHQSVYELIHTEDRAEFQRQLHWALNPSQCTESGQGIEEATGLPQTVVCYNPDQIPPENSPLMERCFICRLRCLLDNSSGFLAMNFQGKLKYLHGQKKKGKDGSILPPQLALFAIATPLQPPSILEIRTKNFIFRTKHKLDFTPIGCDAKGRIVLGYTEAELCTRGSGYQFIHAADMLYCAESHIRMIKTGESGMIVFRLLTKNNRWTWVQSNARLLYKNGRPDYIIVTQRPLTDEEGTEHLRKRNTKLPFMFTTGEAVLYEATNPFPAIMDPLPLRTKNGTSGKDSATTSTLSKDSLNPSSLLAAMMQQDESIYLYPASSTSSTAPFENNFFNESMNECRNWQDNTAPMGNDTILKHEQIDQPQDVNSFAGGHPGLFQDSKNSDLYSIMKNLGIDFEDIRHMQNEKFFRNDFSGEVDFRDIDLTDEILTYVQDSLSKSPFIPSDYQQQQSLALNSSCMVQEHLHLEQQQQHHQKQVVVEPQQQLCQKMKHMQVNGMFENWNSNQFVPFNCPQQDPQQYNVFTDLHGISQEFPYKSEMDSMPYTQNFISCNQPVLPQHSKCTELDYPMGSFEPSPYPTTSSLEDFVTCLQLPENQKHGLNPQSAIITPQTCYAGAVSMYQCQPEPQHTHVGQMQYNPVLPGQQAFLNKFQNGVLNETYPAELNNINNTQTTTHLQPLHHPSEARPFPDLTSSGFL
Procedure, shortened: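 Reporter mRNA levels, quantified by RT-PCR and fluorescent capillary electrophoresis, reflect endogenous AhR transcriptional activity in HepG2 cells carrying transfected cis-promoter reporter constructs. Readout at 24 h post-dose; gain or loss fitted against DMSO baseline.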

[7] = ATG_AP_1_CIS: Attagene CIS-FACTORIAL HepG2 Assay for human Activator Protein 1 (AP-1) (AID 2282931); conditions: HepG2 Attagene cis-factorial AP-1 reporter mRNA; actives raise or lower the signal
Procedure, shortened: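 Transient MRTU transfection of HepG2 → 24 h chemical treatment → RNA isolation, RT-PCR, 6-FAM labelling, HpaI digest → capillary electrophoresis. Fit: bidirectional, DMSO negative control.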

[8] = ATG_BRE_CIS: Attagene CIS-FACTORIAL HepG2 Assay for human Bone Morphogenetic Protein (BMP) Response Element (BRE) (AID 2282933); conditions: HepG2 BMP response element reporter, Attagene transcription factor profiling; actives raise or lower the signal
Procedure, shortened: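 Gain- or loss-of-signal was derived by bidirectional fitting against DMSO controls. The signal came from reporter mRNA, measured by RT-PCR and capillary electrophoresis, in HepG2 cells transiently carrying multiple reporter units and dosed for 24 h.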

[9] = biological target: Retinoic acid receptor alpha (Homo sapiens) (UniProt P10276); assay: ATG_DR5_RAR_CIS: Attagene CIS-FACTORIAL HepG2 Assay for human Retinoic Acid Receptor Alpha (RARE), DR5 submotif (AID 2282934); conditions: HepG2 Attagene cis-factorial RARE DR5 reporter, mRNA; actives raise or lower the signal
Retinoic acid receptor alpha (Homo sapiens), sequence (P10276 whole entry, looked up): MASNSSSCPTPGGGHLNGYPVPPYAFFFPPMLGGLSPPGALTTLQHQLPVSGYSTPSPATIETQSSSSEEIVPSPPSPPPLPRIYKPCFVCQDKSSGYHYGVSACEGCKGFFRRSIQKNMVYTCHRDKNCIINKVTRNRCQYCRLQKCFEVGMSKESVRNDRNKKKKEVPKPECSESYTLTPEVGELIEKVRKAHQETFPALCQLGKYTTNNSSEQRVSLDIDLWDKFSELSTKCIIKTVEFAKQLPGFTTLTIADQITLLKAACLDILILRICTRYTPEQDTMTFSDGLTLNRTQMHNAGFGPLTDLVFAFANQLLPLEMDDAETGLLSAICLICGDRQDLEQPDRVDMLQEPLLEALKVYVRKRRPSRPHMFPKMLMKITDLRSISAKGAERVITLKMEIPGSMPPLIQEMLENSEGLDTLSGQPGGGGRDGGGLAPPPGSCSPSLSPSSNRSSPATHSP
Procedure, shortened: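 Reporter transcripts from a DR5-regulated unit, measured via RT-PCR plus capillary electrophoresis, reflect endogenous RAR activity in transiently transfected human HepG2 liver cells. Exposure lasted 24 h; gain or loss of signal scored against DMSO.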

[10] = ATG_E_Box_CIS: Attagene CIS-FACTORIAL HepG2 Assay for human Enhancer Box (E-box) (AID 2282936); conditions: HepG2 E-box cis-reporter transcription, actives raise or lower the signal
Procedure, shortened: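 Cells: HepG2 (human liver), transient MRTU transfection. Exposure 24 h. RNA → oligo(dT) RT → PCR → 6-FAM label → HpaI → CE. Activity fitted both directions relative to DMSO.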

[11] = ATG_M_61_CIS: Attagene CIS-FACTORIAL HepG2 Assay for M61 Transcription Factor (Internal Marker) (AID 2282937); conditions: HepG2 Attagene CIS-FACTORIAL M61 internal marker reporter; actives raise or lower the signal
Procedure, shortened: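 Human liver HepG2, transient MRTU transfection (cis promoter elements), 24 h compound. Total RNA → oligo(dT) RT → PCR → FAM label → HpaI → CE. Internal background marker; bidirectional fitting, DMSO = baseline.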

[12] = ATG_EGR_CIS: Attagene CIS-FACTORIAL HepG2 Assay for human Early Growth Response 1 (EGR1) (AID 2282938); conditions: HepG2 Attagene CIS-FACTORIAL EGR reporter mRNA; actives raise or lower the signal
Procedure, shortened: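 Transient transfection of human HepG2 with multiple cis-regulated reporter units, chemical exposure 24 h, total RNA isolated. Reverse transcription, PCR, fluorescent labelling and capillary electrophoresis quantify reporter transcripts; activity fitted bidirectionally against DMSO.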

[13] = ATG_ERE_CIS: Attagene CIS-FACTORIAL HepG2 Assay for Estrogen Response Element (ERE) (AID 2282940); conditions: HepG2 ERE cis-reporter, Attagene RNA transcript; actives raise or lower the signal
Procedure, shortened: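 HepG2, transient cis-reporter units, 24 h exposure. RNA isolated, oligo(dT) RT, reporter-specific PCR, FAM extension, HpaI cut, CE detection. Gain/loss-of-signal vs DMSO.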

[14] = ATG_Ets_CIS: Attagene CIS-FACTORIAL HepG2 Assay for human Erythroblast Transformation Specific (ETS) (AID 2282941); conditions: HepG2 ETS cis-reporter transcription, actives raise or lower the signal
Procedure, shortened: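 Steps: transfect HepG2 with multiple reporter units; treat compound 24 h; isolate RNA, DNase-treat, reverse-transcribe; PCR-amplify, label with 6-FAM, digest with HpaI; separate by capillary electrophoresis. Activity fitted both directions versus DMSO.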

[15] = biological target: Hepatocyte nuclear factor 3-beta (Homo sapiens) (UniProt Q9Y261); assay: ATG_FoxA2_CIS: Attagene CIS-FACTORIAL HepG2 Assay for human Forkhead box A2 (FOXA2) (AID 2282942); conditions: HepG2 cis-reporter transcription factor activity, 24 h; actives raise or lower the signal
Hepatocyte nuclear factor 3-beta (Homo sapiens), sequence (Q9Y261 whole entry, looked up): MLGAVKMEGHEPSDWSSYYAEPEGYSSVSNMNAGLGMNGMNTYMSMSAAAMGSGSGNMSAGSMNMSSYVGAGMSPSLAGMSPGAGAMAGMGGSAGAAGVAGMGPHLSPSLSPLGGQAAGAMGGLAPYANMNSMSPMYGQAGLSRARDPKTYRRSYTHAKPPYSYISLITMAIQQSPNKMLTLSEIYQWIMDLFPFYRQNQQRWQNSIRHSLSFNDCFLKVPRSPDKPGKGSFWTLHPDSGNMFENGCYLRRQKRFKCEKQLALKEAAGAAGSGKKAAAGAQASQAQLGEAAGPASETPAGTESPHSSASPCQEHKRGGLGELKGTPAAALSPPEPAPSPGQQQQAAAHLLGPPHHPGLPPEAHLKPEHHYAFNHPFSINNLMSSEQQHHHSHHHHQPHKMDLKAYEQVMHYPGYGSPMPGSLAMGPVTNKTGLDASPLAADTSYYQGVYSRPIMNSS
Procedure, shortened: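 Transient MRTU transfection of HepG2 liver cells; 24 h treatment; total RNA → oligo(dT) RT → PCR → FAM primer extension → HpaI cut → CE. Bidirectional fit vs DMSO.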

[16] = ATG_FoxO_CIS: Attagene CIS-FACTORIAL HepG2 Assay for human Forkhead box O (FoxO) (AID 2282943); conditions: HepG2 Attagene cis-reporter, FoxO element, mRNA; actives raise or lower the signal
Procedure, shortened: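 Endogenous transcription factor activity read from multiplexed cis-promoter reporter transcripts in transiently transfected HepG2, 24 h after dosing. Reporter RNA measured via RT-PCR plus capillary electrophoresis of FAM-labeled products; gain or loss relative to DMSO.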

[17] = ATG_GATA_CIS: Attagene CIS-FACTORIAL HepG2 Assay for human GATA Binding Protein (AID 2282944); conditions: HepG2 GATA cis-element reporter, Attagene multiplex mRNA; actives raise or lower the signal
Procedure, shortened: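 DMSO serves as negative control and baseline for bidirectional fitting of reporter mRNA changes. HepG2 cells bearing transiently transfected cis-promoter reporters were exposed 24 h; transcripts detected via RT-PCR and capillary electrophoresis.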

[18] = biological target: Transcription factor E2F1 (Homo sapiens) (UniProt Q01094); assay: ATG_E2F_CIS: Attagene CIS-FACTORIAL HepG2 Assay for human E2F Transcription Factor 1 (AID 2282935); conditions: HepG2 Attagene cis-reporter, E2F reporter RNA transcripts; actives raise or lower the signal
Transcription factor E2F1 (Homo sapiens), sequence (Q01094 whole entry, looked up): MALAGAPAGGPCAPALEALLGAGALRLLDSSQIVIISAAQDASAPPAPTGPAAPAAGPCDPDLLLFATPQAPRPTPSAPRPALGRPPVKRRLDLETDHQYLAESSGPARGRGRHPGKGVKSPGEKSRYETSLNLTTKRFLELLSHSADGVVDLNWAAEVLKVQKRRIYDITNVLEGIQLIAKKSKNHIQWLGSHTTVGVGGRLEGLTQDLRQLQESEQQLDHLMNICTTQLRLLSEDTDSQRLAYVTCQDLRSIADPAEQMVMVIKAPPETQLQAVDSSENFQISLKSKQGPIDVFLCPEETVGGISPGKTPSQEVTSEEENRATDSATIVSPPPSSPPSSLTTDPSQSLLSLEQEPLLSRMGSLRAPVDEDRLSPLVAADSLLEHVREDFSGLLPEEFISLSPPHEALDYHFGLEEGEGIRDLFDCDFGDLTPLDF
Procedure, shortened: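 Cis-element reporter mRNA induction in transiently transfected HepG2, 24 h exposure. Activity fitted in both directions relative to DMSO negative control.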

[19] = ATG_M_19_CIS: Attagene CIS-FACTORIAL HepG2 Assay for M19 Transcription Factor (Internal Marker) (AID 2282939); conditions: HepG2 Attagene CIS-FACTORIAL M19 internal marker reporter; actives raise or lower the signal
Procedure, shortened: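 Following a 24 h exposure, RNA from transfected HepG2 cells was reverse-transcribed, PCR-amplified with reporter-specific primers, end-labelled with 6-FAM and HpaI-digested before capillary separation. Values represent gain or loss versus DMSO.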

[20] = ATG_AP_2_CIS: Attagene CIS-FACTORIAL HepG2 Assay for human Activator Protein 2 (AP-2) (AID 2282932); conditions: HepG2 AP-2 cis-reporter, Attagene transcription factor profiling; actives raise or lower the signal
Procedure, shortened: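 HepG2, transient MRTU transfection, cis-regulated reporters; 24 h compound exposure; RNA isolated, RT-PCR, 6-FAM labelling, HpaI digest, CE fluorescence. DMSO = negative control/baseline, bidirectional fit.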

Measured: AC50

CCOCN(C(=O)CS(=O)(=O)O)c1c(C)cccc1CC
not listed: [18] | [19] | [20]
inactive: all other assays above

OCC1CCCO1 (stereo not drawn)
not listed: [10] | [13] | [20]
inactive: all other assays above

O=C(O)C(F)(F)OC(F)(F)C(F)(F)OC(F)(F)C(F)(F)OC(F)(F)F
active: [1] 13.2 µM | [4] 66.5 µM | [7] 66.5 µM
not listed: [13] | [19] | [20]
inactive: all other assays above

O=C(Cl)C(F)(F)C(F)(F)C(F)(F)C(F)(F)C(F)(F)C(F)(F)C(F)(F)F
active: [1] 19.7 µM | [4] 63.3 µM | [7] 66.7 µM
not listed: [13] | [18] | [19]
inactive: all other assays above

CC1=CCC2C(=O)OC(=O)C2C1 (stereo not drawn)
active: [6] 65 µM
not listed: [18] | [20]
inactive: all other assays above

C#CC(O)CCC (stereo not drawn)
not listed: [20]
inactive: all other assays above

CO[Si](CCCOCC1CO1)(OC)OC (stereo not drawn)
not listed: [20]
inactive: all other assays above

OCC(F)(F)C(F)(F)C(F)(F)CO
not listed: [10] | [13] | [18]
inactive: all other assays above

O=C(Cl)c1ccc(Cl)cc1Cl
not listed: [13] | [20]
inactive: all other assays above

FC(F)(F)C(F)(F)C(F)(F)C(F)(F)C(F)(F)C(F)(F)C(F)(F)CCI
not listed: [13] | [20]
inactive: all other assays above

CN1CN(C)CN(C)C1
active: [5] 135 µM
not listed: [6] | [10] | [19]
inactive: all other assays above

CCOC(=O)CCC(C)=O
not listed: [6] | [19]
inactive: all other assays above

CN(C)C(C)(C)CO
active: [1] 50 µM
not listed: [6] | [18] | [19] | [20]
inactive: all other assays above

CC(=O)c1ccccc1N
not listed: [6] | [18]
inactive: all other assays above

OCCCCC(F)(F)C(F)(F)C(F)(F)C(F)(F)F
not listed: [6] | [10] | [18]
inactive: all other assays above
